Calls of active or inactive are those of the source. How the source made its calls: active means hit-call score of the fitted dose curve at least 0.9, where 1 is the maximum; inactive means score below 0.9.
Assays:
Settings in all cases: mRNA level, 48 h; actives raise or lower the signal
[1] = read-out: MicroRNA 122 (MIR122), gene 406906; experiment: LTEA_HepaRG_MIR122: Life Technologies and Expression Analysis (LTEA) Assay for MicroRNA 122 (MIR122) using HepaRG (AID 2283516); further: the transcript read is the microRNA miR-122
Method in brief: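 HepaRG, 48 h exposure, 8-pt half-log from 100 uM, 0.5% DMSO; TaqMan qRT-PCR; bidirectional fit vs DMSO.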

[2] = read-out: matrix metalloproteinase-10 (MMP10), MMP10 (gene 4319); experiment: LTEA_HepaRG_MMP10: Life Technologies and Expression Analysis (LTEA) Assay for matrix metalloproteinase-10 (MMP10) using HepaRG (AID 2283517)
Method in brief: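 Differentiated HepaRG cells in serum-free induction medium exposed 48 h in duplicate to 8-point half-log series up to 100 uM in 0.5% DMSO. mRNA quantified by qRT-PCR, normalised to ACTB, GAPDH, POLR2A; bidirectional fit versus DMSO.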

MYC, MYC (gene 4609) = experiment: LTEA_HepaRG_MYC: Life Technologies and Expression Analysis (LTEA) Assay for MYC using HepaRG (AID 2283518)
Method in brief: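 Differentiated HepaRG cells exposed 48 h in serum-free induction medium to 8 concentrations (top 100 uM, half-log steps; 0.5% DMSO), duplicate. MYC mRNA measured by Fluidigm qRT-PCR, normalized to ACTB, GAPDH, POLR2A; bidirectional fit versus DMSO.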

[3] = read-out: matrix metalloproteinase-3 (MMP3), MMP3 (gene 4314); experiment: LTEA_HepaRG_MMP3: Life Technologies and Expression Analysis (LTEA) Assay for matrix metalloproteinase-3 (MMP3) using HepaRG (AID 2283519)
Method in brief: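 HepaRG cells (~100,000/well) in serum-free induction medium were dosed in duplicate for 48 h with an 8-point half-log series from 100 uM, 0.5% DMSO. MMP3 mRNA was quantified by Fluidigm TaqMan qRT-PCR, normalized to three housekeeping genes.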

[4] = read-out: Paternally Expressed 10 (PEG10), PEG10 (gene 23089); experiment: LTEA_HepaRG_PEG10: Life Technologies and Expression Analysis (LTEA) Assay for Paternally Expressed 10 (PEG10) using HepaRG (AID 2283520)
Method in brief: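 Chemicals tested on HepaRG cells for 48 h, highest concentration 100 uM. PEG10 expression assessed by qRT-PCR relative to DMSO control.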

[5] = read-out: Protein phosphatase 2A (PPP2R4), PTPA (gene 5524); experiment: LTEA_HepaRG_PPP2R4: Life Technologies and Expression Analysis (LTEA) Assay for Protein phosphatase 2A (PPP2R4) using HepaRG (AID 2283522)
Method in brief: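 Gene-expression endpoint in HepaRG hepatic cells: 48 h treatment across eight half-log concentrations up to 100 uM in 0.5% DMSO. PPP2R4 mRNA by qRT-PCR, normalized to three endogenous control genes.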

[6] = read-out: Pyruvate Dehydrogenase Kinase 4 (PDK4), PDK4 (gene 5166); experiment: LTEA_HepaRG_PDK4: Life Technologies and Expression Analysis (LTEA) Assay for Pyruvate Dehydrogenase Kinase 4 (PDK4) using HepaRG (AID 2283525)
Method in brief: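 HepaRG cells plated 48 h, then switched to serum-free induction medium and exposed in duplicate for 48 h to 8 half-log concentrations from 100 uM in 0.5% DMSO. PDK4 mRNA measured by qRT-PCR, normalized to ACTB, GAPDH and POLR2A; bidirectional fit versus DMSO.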

[7] = read-out: NAD(P)H dehydrogenase [quinone] 1 (NQO1), NQO1 (gene 1728); experiment: LTEA_HepaRG_NQO1: Life Technologies and Expression Analysis (LTEA) Assay for NAD(P)H dehydrogenase [quinone] 1 (NQO1) using HepaRG (AID 2283526)
Method in brief: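 Human HepaRG hepatic cells received chemicals for 48 h in serum-free induction medium with 0.5% DMSO, up to 100 uM. Expression was assessed by TaqMan qRT-PCR against housekeeping controls and fitted bidirectionally against DMSO.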

[8] = read-out: Nuclear factor erythroid 2-related factor 2 (Homo sapiens) (UniProt Q16236); experiment: LTEA_HepaRG_NFE2L2: Life Technologies and Expression Analysis (LTEA) Assay for Nuclear factor erythroid 2-related factor 2 (NFE2L2) Transcription Factor using HepaRG (AID 2283527);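 on outcome: TaqMan qRT-PCR transcript level normalised to ACTB GAPDH and POLR2A housekeeping genes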
Method in brief: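 Differentiated human HepaRG cells, serum-free induction medium, exposed 48 h in duplicate to eight half-log concentrations up to 100 uM in 0.5% DMSO. NFE2L2 mRNA by Fluidigm TaqMan qRT-PCR, normalised to ACTB, GAPDH, POLR2A; bidirectional change versus DMSO.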

[9] = read-out: Signal transducer and activator of transcription 3 (Homo sapiens) (UniProt P40763); experiment: LTEA_HepaRG_STAT3: Life Technologies and Expression Analysis (LTEA) Assay for Signal transducer and activator of transcription (STAT3) using HepaRG (AID 2283529)
Method in brief: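 Differentiated HepaRG cells, serum-free induction medium, dosed 48 h in duplicate, 8 half-log concentrations from 100 uM in 0.5% DMSO. STAT3 mRNA by qRT-PCR, normalised to ACTB, GAPDH, POLR2A; bidirectional fit versus DMSO.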

[10] = read-out: solute carrier (SLCO1B1), SLCO1B1 (gene 10599); experiment: LTEA_HepaRG_SLCO1B1: Life Technologies and Expression Analysis (LTEA) Assay for solute carrier (SLCO1B1) using HepaRG (AID 2283530)
Method in brief: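 Differentiated human HepaRG cells were exposed for 48 h in serum-free induction medium to eight half-log concentrations, top 100 uM, in 0.5% DMSO. SLCO1B1 mRNA was measured by qRT-PCR, normalized to ACTB, GAPDH and POLR2A, and fitted bidirectionally against DMSO.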

[11] = read-out: sulfotransferase 2A1 (SULT2A1), SULT2A1 (gene 6822); experiment: LTEA_HepaRG_SULT2A1: Life Technologies and Expression Analysis (LTEA) Assay for sulfotransferase 2A1 (SULT2A1) using HepaRG (AID 2283531)
Method in brief: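 HepaRG human liver cells, 48 h exposure in serum-free induction medium to 8 half-log concentrations topping at 100 µM (0.5% DMSO), duplicate wells. SULT2A1 mRNA measured by TaqMan qRT-PCR, normalized to ACTB/GAPDH/POLR2A; bidirectional fit against DMSO.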

[12] = read-out: Transforming Growth Factor (TGFA), TGFA (gene 7039); experiment: LTEA_HepaRG_TGFA: Life Technologies and Expression Analysis (LTEA) Assay for Transforming Growth Factor (TGFA) using HepaRG (AID 2283532)
Method in brief: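 Differentiated HepaRG cells exposed 48 hours in serum-free induction medium, 0.5% DMSO vehicle, 8-point half-log series from 100 uM, in duplicate. TGFA mRNA by TaqMan qRT-PCR, normalised to ACTB, GAPDH, POLR2A; bidirectional fit versus DMSO.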

[13] = read-out: Transforming Growth Factor (TGFB1), TGFB1 (gene 7040); experiment: LTEA_HepaRG_TGFB1: Life Technologies and Expression Analysis (LTEA) Assay for Transforming Growth Factor (TGFB1) Transporter using HepaRG (AID 2283533)
Method in brief: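 Differentiated HepaRG cells exposed 48 hr in serum-free induction medium to eight half-log concentrations up to 100 uM (0.5% DMSO), duplicate; TGFB1 mRNA by TaqMan qRT-PCR normalised to ACTB, GAPDH, POLR2A; bidirectional fit against DMSO.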

TIMP1, TIMP1 (gene 7076) = experiment: LTEA_HepaRG_TIMP1: Life Technologies and Expression Analysis (LTEA) Assay for TIMP1 using HepaRG (AID 2283534);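 further: TaqMan qRT-PCR signal normalized to ACTB GAPDH and POLR2A housekeeping genes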
Method in brief: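 Differentiated HepaRG cells exposed 48 h in serum-free induction medium, duplicates, eight half-log concentrations from 100 uM in 0.5% DMSO. TIMP1 mRNA by qRT-PCR normalized to ACTB, GAPDH, POLR2A; bidirectional fitting against DMSO.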

[14] = read-out: Tumor necrosis factor receptor 1 (TNFRSF1A), TNFRSF1A (gene 7132); experiment: LTEA_HepaRG_TNFRSF1A: Life Technologies and Expression Analysis (LTEA) Assay for Tumor necrosis factor receptor 1 (TNFRSF1A) using HepaRG (AID 2283535)
Method in brief: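 Differentiated HepaRG cells in serum-free induction medium, exposed 48 h in duplicate to 8 half-log concentrations up to 100 uM in 0.5% DMSO. TNFRSF1A mRNA by Fluidigm TaqMan qRT-PCR, normalized to ACTB, GAPDH, POLR2A; bidirectional fit.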

Sequence of Nuclear factor erythroid 2-related factor 2 (Homo sapiens) (Q16236 whole entry, looked up): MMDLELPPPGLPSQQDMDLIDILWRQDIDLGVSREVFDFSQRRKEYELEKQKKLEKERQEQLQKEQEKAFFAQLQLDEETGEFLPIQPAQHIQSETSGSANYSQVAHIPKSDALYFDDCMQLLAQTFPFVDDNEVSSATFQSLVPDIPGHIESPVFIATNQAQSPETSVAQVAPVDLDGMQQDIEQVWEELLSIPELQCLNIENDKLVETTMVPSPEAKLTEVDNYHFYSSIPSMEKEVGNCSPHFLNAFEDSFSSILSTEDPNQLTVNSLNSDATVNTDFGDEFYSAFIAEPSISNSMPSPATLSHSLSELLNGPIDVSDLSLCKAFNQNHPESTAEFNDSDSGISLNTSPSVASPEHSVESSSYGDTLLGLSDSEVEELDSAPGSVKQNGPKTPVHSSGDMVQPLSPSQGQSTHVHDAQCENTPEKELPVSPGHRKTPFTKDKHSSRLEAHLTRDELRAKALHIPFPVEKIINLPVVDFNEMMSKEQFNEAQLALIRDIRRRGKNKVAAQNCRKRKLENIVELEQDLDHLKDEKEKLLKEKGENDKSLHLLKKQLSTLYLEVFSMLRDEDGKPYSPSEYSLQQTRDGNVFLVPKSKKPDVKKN
Sequence of Signal transducer and activator of transcription 3 (Homo sapiens) (P40763 whole entry, looked up): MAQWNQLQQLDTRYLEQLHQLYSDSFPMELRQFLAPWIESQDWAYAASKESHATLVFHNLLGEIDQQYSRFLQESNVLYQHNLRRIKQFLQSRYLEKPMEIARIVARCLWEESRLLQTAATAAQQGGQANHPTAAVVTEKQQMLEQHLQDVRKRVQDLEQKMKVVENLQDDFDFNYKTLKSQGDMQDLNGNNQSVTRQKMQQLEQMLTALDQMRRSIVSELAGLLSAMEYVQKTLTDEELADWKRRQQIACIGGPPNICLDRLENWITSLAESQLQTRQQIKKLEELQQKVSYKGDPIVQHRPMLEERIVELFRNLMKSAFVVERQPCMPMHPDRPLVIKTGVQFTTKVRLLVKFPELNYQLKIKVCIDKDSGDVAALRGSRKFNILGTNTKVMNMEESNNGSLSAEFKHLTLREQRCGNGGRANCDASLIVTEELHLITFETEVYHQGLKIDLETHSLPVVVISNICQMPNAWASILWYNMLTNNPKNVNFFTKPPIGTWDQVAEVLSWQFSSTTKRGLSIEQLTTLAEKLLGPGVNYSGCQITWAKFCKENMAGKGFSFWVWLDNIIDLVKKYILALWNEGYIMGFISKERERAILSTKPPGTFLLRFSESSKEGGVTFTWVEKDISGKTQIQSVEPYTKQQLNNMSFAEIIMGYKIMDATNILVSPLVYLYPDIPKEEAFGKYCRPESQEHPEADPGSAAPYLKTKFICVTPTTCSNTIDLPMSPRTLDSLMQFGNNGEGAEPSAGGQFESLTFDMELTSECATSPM

Question: Which results are given for ClC1=C(Cl)[C@]2(Cl)[C@@H]3[C@@H]4C[C@@H]([C@H]5O[C@@H]45)[C@@H]3[C@@]1(Cl)C2(Cl)Cl?
Answer: outcome [1]: inactive; outcome [2]: inactive; AC50 (MYC, MYC (gene 4609)): 9.92 µM (active); outcome [3]: inactive; outcome [4]: inactive; outcome [5]: inactive; AC50 [6]: 9.05 nM (active); outcome [7]: inactive; AC50 [8]: 29.2 nM (active); AC50 [9]: 31.9 nM (active); outcome [10]: inactive; outcome [11]: inactive; outcome [12]: inactive; outcome [13]: inactive; outcome (TIMP1, TIMP1 (gene 7076)): inactive; outcome [14]: inactive

Question: Which results are given for C=CC(=O)NCNC(=O)C=C?
Answer: outcome [1]: inactive; outcome [2]: inactive; outcome (MYC, MYC (gene 4609)): inactive; outcome [3]: inactive; outcome [4]: inactive; outcome [5]: inactive; outcome [6]: inactive; outcome [7]: inactive; outcome [8]: inactive; outcome [9]: inactive; outcome [10]: inactive; outcome [11]: inactive; outcome [12]: inactive; outcome [13]: inactive; outcome (TIMP1, TIMP1 (gene 7076)): inactive; outcome [14]: inactive

Question: Which outcome [1] does the source give for Cc1cc(O)ccc1Cl here?
Answer: inactive

Question: And the outcome [2]?
Answer: inactive

Question: And the outcome (MYC, MYC (gene 4609))?
Answer: inactive

Question: What about the outcome [3] of the same compound?
Answer: inactive

Question: And the outcome [4]?
Answer: inactive

Question: What about the outcome [5] of the same compound?
Answer: inactive

Question: What about the outcome [6] of the same compound?
Answer: inactive

Question: What about the outcome [7] of the same compound?
Answer: inactive

Question: What about the outcome [8] of the same compound?
Answer: inactive

Question: What about the outcome [9] of the same compound?
Answer: inactive

Question: And the outcome [10]?
Answer: inactive

Question: And the outcome [11]?
Answer: inactive

Question: And the outcome [12]?
Answer: inactive

Question: And the outcome [13]?
Answer: inactive

Question: And the outcome (TIMP1, TIMP1 (gene 7076))?
Answer: inactive

Question: What about the outcome [14] of the same compound?
Answer: inactive

Question: Which outcome [1] does the source give for CCCN(CCC)N=O here?
Answer: inactive

Question: And the outcome [2]?
Answer: inactive

Question: And the outcome (MYC, MYC (gene 4609))?
Answer: inactive

Question: And the outcome [3]?
Answer: inactive

Question: And the outcome [4]?
Answer: inactive

Question: And the outcome [5]?
Answer: inactive

Question: What about the outcome [6] of the same compound?
Answer: inactive

Question: And the outcome [7]?
Answer: inactive

Question: And the outcome [8]?
Answer: inactive

Question: And the outcome [9]?
Answer: inactive

Question: What about the outcome [10] of the same compound?
Answer: inactive

Question: And the outcome [11]?
Answer: inactive

Question: What about the outcome [12] of the same compound?
Answer: inactive

Question: What about the outcome [13] of the same compound?
Answer: inactive

Question: And the outcome (TIMP1, TIMP1 (gene 7076))?
Answer: inactive

Question: And the outcome [14]?
Answer: inactive

Reference: PubChem BioAssay (EPA / NIEHS)
